Bioassay records (PubChem)
Hits are enriched below; roughly 7.9% of the tested compounds scored in any of these assays.
KB-V1 MDR tox: qHTS assay for MDR1-selective chemotherapeutics: Primary screen using the drug-selected MDR subline cells KB-V1 | KB-V1 MDR cells viability, CellTiter-Glo, 72 h | Potency, µM (highest dose often 46.1 µM), usual class: cytotoxic | 400,000 compounds, 3.4% hits | AID 1347076, 2019; also: nearly all actives have a fitted effect of over 60% in size
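Drug-selected KB-V1 cells, grown in DMEM lacking phenol red with 10% FBS, receive compound titrations; after three days at 37 degrees C, surviving cell ATP is quantified by CellTiter-Glo luminescence and responses normalized and curve-fitted.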
MCF10A rerep: A quantitative high throughput screen for small molecules that induce DNA re-replication in MCF 10a normal breast cells; MCF 10A DNA re-replication, Hoechst nuclear intensity, 48 h; 350,000 compounds, 2.9% hits; Potency, µM (highest dose often 46.1 µM), hits mostly activators; also: nearly all actives have a fitted effect of over 50% in size
SW480 rereplic: A quantitative high throughput screen for small molecules that induce DNA re-replication in SW480 colon adenocarcinoma cells. AID 624297, 2012. Potency, µM (doses to about 46.1 µM), hits mostly activators. SW480 DNA re-replication, Hoechst DNA content imaging, 48 h. 340,000 compounds, 1.8% hits; also: nearly all actives have a fitted effect of over 55% in size
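Image-based read-out: total Hoechst fluorescence of nuclei (405 nm excitation, 500-530 nm emission), with hits raising the fraction of high-intensity nuclei. SW480 colon cells incubated 48 hr with compounds at 37 C.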
HT1080NT lethal: qHTS for induction of synthetic lethality in tumor cells producing 2HG: qHTS for the HT-1080-NT fibrosarcoma cell line; HT-1080-NT fibrosarcoma viability, CellTiter-Glo ATP luminescence, 48 h; Potency, µM (top dose mostly 46.1 µM), most hits filed as cytotoxic; 360,000 compounds, 1.6% hits; AID 686970, 2013;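 also: NT is the 2HG producing partner of a matched IDH1 knockdown line; nearly all actives have a fitted effect of over 55% in size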
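Compounds were tested in concentration-response format on HT-1080-NT cells for 48 hours at 37 degrees C. Cell viability came from CellTiter-Glo luminescence; curves were classified by r2, response magnitude and activity.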
HT1080 IDH1KD tx: qHTS for induction of synthetic lethality in tumor cells producing 2HG: qHTS for the HT-1080-IDH1KD cell line | HT-1080 IDH1 knockdown viability, ATP luminescence, 48 h | Potency, µM (highest dose often 46.1 µM), most hits filed as cytotoxic | 360,000 compounds, 2% hits | AID 686971, 2013
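IDH1KD HT-1080 cells, 750/well, RPMI + 5% FBS; compound pinned after 2 h settling; 48 h, 37 °C; CellTiter-Glo luminescence; % activity normalised to DMSO and no-cell wells; curves fitted, classed by r2 and efficacy.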
KB-3-1 tox: qHTS assay for MDR1-selective chemotherapeutics: Primary screen using the parental adenocarcinoma cell KB-3-1; Potency, µM (titrated, usually from 46.1 µM), actives largely listed as cytotoxic; 400,000 compounds, 1.4% hits; KB-3-1 viability, CellTiter-Glo ATP luminescence, 72 h; AID 1347075, 2019; also: nearly all actives have a fitted effect of over 60% in size
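Viability of parental KB-3-1 cells, measured by CellTiter-Glo luminescence, followed a 72 h incubation at 37 °C with pinned compounds in phenol-red-free DMEM containing 10% FBS.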
Large screens that a line does not name were inactive. Calls follow the shape of the dose curve; as a rule, active = well fitted curve in the direction sought with a large enough effect; inconclusive = small, poorly fitted or top-dose-only effect, or another doubt; inactive = no such curve, though single readings can be large; an effect the other way counts as inactive or inconclusive.

CC(C)OC(=O)c1c(F)c(F)c(N2CCOCC2)c(F)c1F	MCF10A rerep 3.3µM, HT1080 IDH1KD tx inconclusive
COc1ccc(S(=O)(=O)Nc2cc3c(cc2C(C)=O)OCO3)cc1	KB-V1 MDR tox inconclusive, MCF10A rerep 18.4µM, SW480 rereplic inconclusive, HT1080NT lethal inconclusive, HT1080 IDH1KD tx 18.4µM, KB-3-1 tox 7.31µM
CC(=O)Nc1ccc(C(C#N)=Cc2ccc(N(C)CCC#N)cc2)cc1	KB-V1 MDR tox inconclusive (no result: MCF10A rerep, SW480 rereplic)
COc1cc2c(cc1OC)[C@@H](Cc1ccc(OCCC#N)cc1)N(C)CC2	none
Cc1ccc(-c2nn(-c3ccccc3)cc2C(=O)NCCCN2CCOCC2)cc1	KB-V1 MDR tox inconclusive
CCOC(=O)Cc1csc(NC(=O)CCc2ccc(S(=O)(=O)N3CCOCC3)cc2)n1	MCF10A rerep inconclusive, SW480 rereplic 23µM
COc1cc(/C=N/Nc2ccccc2)ccc1O	MCF10A rerep inconclusive, HT1080NT lethal inconclusive, HT1080 IDH1KD tx 21µM
O=C1N/C(=N/N=C/c2ccccc2O)SC1Cc1ccc(F)cc1 (stereo unspecified)	KB-V1 MDR tox inconclusive, SW480 rereplic inconclusive, HT1080NT lethal inconclusive, HT1080 IDH1KD tx 23.1µM, KB-3-1 tox inconclusive
COc1ccc(CC(=O)NCC(c2ccc(Cl)cc2)N2CCOCC2)cc1 (stereo unspecified)	none (no result: MCF10A rerep, SW480 rereplic, HT1080NT lethal, HT1080 IDH1KD tx)
COc1cccc(CC(=O)Nc2ccc3c(c2)c(=O)n(C)n3-c2ccc(C(C)(C)C)cc2)c1	HT1080NT lethal inconclusive (no result: MCF10A rerep, SW480 rereplic)
COCCn1c(C)cc(C(=O)CSc2nc3ccccc3c(=O)[nH]2)c1C	KB-V1 MDR tox inconclusive, HT1080 IDH1KD tx inconclusive
O=C(COC(=O)CN1C(=O)NC2(CCCC2)C1=O)NCc1ccc(Cl)cc1Cl	KB-V1 MDR tox inconclusive
c1coc(CN(Cc2ccco2)c2ncnc3c2oc2ccccc23)c1	KB-V1 MDR tox 16.4µM, MCF10A rerep inconclusive, SW480 rereplic inconclusive, HT1080NT lethal inconclusive, HT1080 IDH1KD tx inconclusive, KB-3-1 tox inconclusive
O=C(O)COc1ccc(C(=O)c2ccccc2)cc1	none
Cc1ccc(N(C(C)C(=O)Nc2cc(Cl)ccc2Oc2ccccc2)S(C)(=O)=O)cc1 (stereo unspecified)	KB-V1 MDR tox inconclusive, SW480 rereplic 8.2µM, HT1080NT lethal inconclusive
COc1ccc(Nc2ncnc3onc(-c4ccc(Cl)cc4)c23)cc1Cl	KB-3-1 tox 10.3µM (no result: MCF10A rerep, SW480 rereplic, HT1080NT lethal, HT1080 IDH1KD tx)
C[n+]1cccc2ccc3c(c21)OC(N)=C(C#N)C3c1ccccc1 (stereo unspecified)	HT1080NT lethal inconclusive, HT1080 IDH1KD tx inconclusive
COCc1[nH]nc2c1C(c1ccc(OC)c(OC)c1)C(C#N)=C(N)O2 (stereo unspecified)	none
COC(=O)c1ccccc1NC(=O)c1c(Br)cnn1C	KB-V1 MDR tox inconclusive
CCCCNC(=O)c1ccc(-c2nc(CN3CCc4ccccc43)c(C)o2)cc1	KB-V1 MDR tox 5.2µM, KB-3-1 tox inconclusive (no result: MCF10A rerep, SW480 rereplic, HT1080NT lethal, HT1080 IDH1KD tx)
CCn1c(=O)c2cc(C(=O)NCCc3cc(OC)ccc3OC)sc2c2ccccc21	none (no result: MCF10A rerep, SW480 rereplic, HT1080NT lethal, HT1080 IDH1KD tx)
COc1ccccc1N1CCN(S(=O)(=O)CCNC(=O)c2cccc(F)c2)CC1	KB-V1 MDR tox inconclusive
COc1cccc(C2CC(=O)Nc3cc(C)c(C)cc32)c1 (stereo unspecified)	KB-V1 MDR tox 21µM, HT1080NT lethal inconclusive, KB-3-1 tox inconclusive (no result: MCF10A rerep, SW480 rereplic)
CCOc1cccc(-c2nn(-c3ccccc3)cc2/C=C(/C#N)C(=O)NCCCn2ccnc2)c1	KB-V1 MDR tox inconclusive, MCF10A rerep 21µM, SW480 rereplic inconclusive, HT1080NT lethal 26µM, HT1080 IDH1KD tx inconclusive
C[C@H]1CN([C@@H](C)CO)C(=O)c2cccc(NC(=O)c3ccc(-c4nccs4)cc3)c2O[C@@H]1CN(C)C(=O)NC1CCCCC1	SW480 rereplic inconclusive
CCC(C)NC(=O)c1ccccc1NC(=O)c1ccc(CSc2ccccc2)cc1 (stereo unspecified)	KB-V1 MDR tox 12µM, MCF10A rerep inconclusive
C=CC12C=CC=CN1C(C(=O)OC)=C(C(=O)OC)C(C(=O)OC)=C2C(=O)OC (stereo unspecified)	KB-V1 MDR tox 18.4µM
Cc1ccc(C(O)c2ncc(-c3ccccc3Cl)[nH]2)c(C)c1 (stereo unspecified)	HT1080NT lethal inconclusive, HT1080 IDH1KD tx inconclusive (no result: MCF10A rerep, SW480 rereplic)
CCn1nc(C(=O)OC(C(=O)c2c[nH]c3ccccc23)c2ccccc2)c2ccccc2c1=O (stereo unspecified)	KB-V1 MDR tox 12µM, HT1080NT lethal inconclusive, HT1080 IDH1KD tx inconclusive
COc1ccccc1C(CNc1ccc(S(=O)(=O)N2CCCC2)cc1[N+](=O)[O-])N(C)C (stereo unspecified)	KB-V1 MDR tox 12µM, MCF10A rerep inconclusive, HT1080NT lethal inconclusive
Cc1[nH]c2ccccc2c1C(=O)C(=O)N1CC=C(c2ccccc2)CC1	KB-V1 MDR tox inconclusive, MCF10A rerep inconclusive, SW480 rereplic inconclusive, HT1080NT lethal inconclusive, HT1080 IDH1KD tx 20.6µM, KB-3-1 tox inconclusive
Cc1ccn2cc(-c3ccc(O)c(O)c3)nc2c1	none
O=C(c1ccc2c(c1)N(Cc1cccc(F)c1)C(=O)c1ccccc1S2)N1CCCC1	none (no result: MCF10A rerep, SW480 rereplic, HT1080NT lethal, HT1080 IDH1KD tx)
CC(=O)NNC(=S)NC(=O)C(c1ccccc1)c1ccccc1	HT1080NT lethal inconclusive, HT1080 IDH1KD tx inconclusive, KB-3-1 tox inconclusive
CC12CC(c3ccccc3O1)N(C(=O)c1ccco1)C(=S)N2c1ccccc1 (stereo unspecified)	MCF10A rerep 23µM
S=c1nc(C2CCCCC2)[nH][nH]1	HT1080NT lethal 11µM, HT1080 IDH1KD tx 6.3µM
CC(C)OC(=O)N(C)C[C@@H]1OCc2cnnn2CCCC(=O)N([C@H](C)CO)C[C@@H]1C	none (no result: MCF10A rerep, SW480 rereplic)
Cc1ccc(NC(=O)COc2ccccc2C(=O)Nc2ccccc2)cc1Cl	none
Cc1cccc(N2CCN(C(=O)c3ccc4[nH]c(C)c(C)c4c3)CC2)c1C	KB-V1 MDR tox 2.31µM, MCF10A rerep 2.31µM, SW480 rereplic 3.26µM, HT1080NT lethal inconclusive, HT1080 IDH1KD tx 3.66µM, KB-3-1 tox 25.9µM
CCN(CC)S(=O)(=O)c1cccc(C(=O)Nc2ccc(Cl)cn2)c1	KB-V1 MDR tox 12µM, KB-3-1 tox inconclusive
COc1ccc(S(=O)(=O)N2CCCCCC2)cc1C(=O)Nc1ccc(C)cn1	none
COc1cc(C(=O)Nc2cc(S(C)(=O)=O)ccc2Cl)ccc1OCC(=O)N1CCOCC1	MCF10A rerep inconclusive
Cc1ccc(C(=O)NC2CCN(CC(=O)Nc3ccccc3Cl)CC2)cc1	MCF10A rerep inconclusive
CCCCC1CC2=C(C(=O)OC(C)(C)O2)C(c2ccc3ccccc3c2)O1 (stereo unspecified)	HT1080NT lethal inconclusive, HT1080 IDH1KD tx inconclusive (no result: MCF10A rerep, SW480 rereplic)
COc1ccc(COC(=O)c2cc([N+](=O)[O-])ccc2N2CCOCC2)cc1F	KB-V1 MDR tox 0.0731µM, SW480 rereplic inconclusive, HT1080NT lethal 0.0058µM, HT1080 IDH1KD tx 0.0052µM, KB-3-1 tox 0.13µM
O=C(c1cc2ccccc2oc1=O)N(Cc1ccco1)CC1CCCO1 (stereo unspecified)	KB-V1 MDR tox 11.6µM
